# Article PMC10726135, “HNF4α isoforms regulate the circadian balance between carbohydrate and lipid metabolism in the liver”
# The full ranking holds about 18,000 sequences; the median of “log2 normalized intensity” is about 0.39, and the highest 2% start at about 6.6. Only a selection was taken, and the highest values are over-represented in it overall.
# Biological target: T1, HNF4alpha2 (COS-7 nuclear extract) (Homo sapiens, UniProt P41235 1-474)
# T1 sequence: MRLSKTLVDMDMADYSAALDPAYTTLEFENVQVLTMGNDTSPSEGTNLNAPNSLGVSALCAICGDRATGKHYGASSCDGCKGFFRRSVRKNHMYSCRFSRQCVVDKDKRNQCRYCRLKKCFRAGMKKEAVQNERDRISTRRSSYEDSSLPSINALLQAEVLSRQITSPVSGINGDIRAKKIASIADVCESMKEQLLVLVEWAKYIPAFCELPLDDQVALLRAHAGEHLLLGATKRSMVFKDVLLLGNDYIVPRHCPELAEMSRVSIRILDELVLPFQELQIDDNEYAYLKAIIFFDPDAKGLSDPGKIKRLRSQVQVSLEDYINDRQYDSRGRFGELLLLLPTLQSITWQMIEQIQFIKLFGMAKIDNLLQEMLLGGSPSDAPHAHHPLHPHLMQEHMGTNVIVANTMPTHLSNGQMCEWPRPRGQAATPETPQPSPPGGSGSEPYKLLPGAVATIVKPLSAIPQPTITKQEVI
# Test: protein-binding microarray; COS-7 nuclear extract on double-stranded Agilent 4x180k PBM; binding buffer, salt, pH and temperature not given in the material; high values mean tight binding
# Settings: chain copies: 2; label: 3' end of strand 1 on the slide; dsDNA, one strand shown
# Procedure, shortened: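 Nuclear extracts came from COS-7 cells transiently transfected by CaPO4 with a human HNF4α isoform expression vector. They were applied to a custom Agilent SurePrint G3 4x180k array of ~60-nt oligonucleotides, made double-stranded, with ~44,000 test sequences spotted in quadruplicate. Bound HNF4α was imaged at 2-µm resolution on an Agilent G2565CA scanner. Binding signal was taken as background-corrected, normalized gProcessedSignal from Agilent software.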
row,Sequence,binding signal
1,TTCTTTTTGAAGCAAAGCCTTTGAGCAGATGCCTAGGGAGATTAGAGTATCGGTCGA,0.819 log2 normalized intensity
2,TGGTGGCACAGGGAATGGCTCGTATGAATGGCCTAGGGAGATTAGAGTATCGGTCGA,0.46 log2 normalized intensity
3,AAGACTTTGGACTTTGGACCTGAGGCTTTTGCCTAGGGAGATTAGAGTATCGGTCGA,9.84 log2 normalized intensity
4,TTAGGATGACCTTTAGATTCTTACAGGCAAGCCTAGGGAGATTAGAGTATCGGTCGA,3.63 log2 normalized intensity
5,CCATGACCTTTGTACTAATGATTTGTAAATGCCTAGGGAGATTAGAGTATCGGTCGA,5.25 log2 normalized intensity
6,TTATCATGTGGTATTAACATGTAAATATGAGCCTAGGGAGATTAGAGTATCGGTCGA,1.69 log2 normalized intensity
7,CTGCAGTGTGACCTTTGCCTTCTTGACATCGCCTAGGGAGATTAGAGTATCGGTCGA,5.94 log2 normalized intensity
8,TGAGACTTTGGACTTTTGAACTAAGGCTGGGCCTAGGGAGATTAGAGTATCGGTCGA,4.72 log2 normalized intensity
9,CTGGTGTAGTGGGGAGGGCATGGACTTTGGGCCTAGGGAGATTAGAGTATCGGTCGA,5.45 log2 normalized intensity
10,ATATTCACTATCTGATCCTTTACAGAGATAGCCTAGGGAGATTAGAGTATCGGTCGA,-0.305 log2 normalized intensity
11,TATCTTGTGACCTTTGACTCATTATCCCCCGCCTAGGGAGATTAGAGTATCGGTCGA,6.24 log2 normalized intensity
12,GAATCAATGCCTGATTCCAAAGTCCACTTTGCCTAGGGAGATTAGAGTATCGGTCGA,6.91 log2 normalized intensity
13,CAGGGAGCCCTTATATCCACATGGGTCCAAGCCTAGGGAGATTAGAGTATCGGTCGA,2.29 log2 normalized intensity
14,GGACTCTGGAACCATCAGGATTCCAGAGGAGCCTAGGGAGATTAGAGTATCGGTCGA,1.86 log2 normalized intensity
15,TCTCTCCCTCCTCCTTTTTTTCCCCTCCCTGCCTAGGGAGATTAGAGTATCGGTCGA,4.61 log2 normalized intensity
16,AGCAATACATTGAACTTTGAACACCTCTTCGCCTAGGGAGATTAGAGTATCGGTCGA,5.41 log2 normalized intensity
17,GCTGAGGAATTTGGACTTCAGCCCAGGCTGGCCTAGGGAGATTAGAGTATCGGTCGA,3.66 log2 normalized intensity
18,CGGCTTGCGTCCCCAGGTGAACTCAGTCCTGCCTAGGGAGATTAGAGTATCGGTCGA,1.21 log2 normalized intensity
19,TTGGACTTTGTACATTCCAAATACGATAATGCCTAGGGAGATTAGAGTATCGGTCGA,5.36 log2 normalized intensity
20,CAAGGGTCAGTTCATTAAAAAAAAAAAAAAGCCTAGGGAGATTAGAGTATCGGTCGA,1.19 log2 normalized intensity
21,GCAGAGGCTGCAGAGGTTTCGCAAGGACGTGCCTAGGGAGATTAGAGTATCGGTCGA,-0.792 log2 normalized intensity
22,ATACGATAATGTCAAACATCTTATATCAACGCCTAGGGAGATTAGAGTATCGGTCGA,0.675 log2 normalized intensity
23,TATTTAGACTCAGCATGTCTTCTGACCTTTGCCTAGGGAGATTAGAGTATCGGTCGA,6.51 log2 normalized intensity
24,AATGTGCCCTTTGACCTCTCTCTCCTAACTGCCTAGGGAGATTAGAGTATCGGTCGA,6.48 log2 normalized intensity
